# From PubChem BioAssay AID720504 (National Center for Advancing Translational Sciences (NCATS), 2013)
# About 10,000 (2.8%) of roughly 360,000 compounds were called active. Roughly 4% stayed inconclusive and do not appear here. Only a selection was taken, and actives are over-represented in it overall. Unmarked numbers belong to inactive results. Calls come from the whole dose curve; as a rule, active = well fitted inhibition curve with a large enough effect; inconclusive = small, poorly fitted or top-dose-only effect; inactive = flat fitted curve, though single readings scatter.
# Target: Serine/threonine-protein kinase PLK1 (Homo sapiens) (UniProt P53350)
# Sequence (P53350 whole entry, looked up, the tested form may be a part): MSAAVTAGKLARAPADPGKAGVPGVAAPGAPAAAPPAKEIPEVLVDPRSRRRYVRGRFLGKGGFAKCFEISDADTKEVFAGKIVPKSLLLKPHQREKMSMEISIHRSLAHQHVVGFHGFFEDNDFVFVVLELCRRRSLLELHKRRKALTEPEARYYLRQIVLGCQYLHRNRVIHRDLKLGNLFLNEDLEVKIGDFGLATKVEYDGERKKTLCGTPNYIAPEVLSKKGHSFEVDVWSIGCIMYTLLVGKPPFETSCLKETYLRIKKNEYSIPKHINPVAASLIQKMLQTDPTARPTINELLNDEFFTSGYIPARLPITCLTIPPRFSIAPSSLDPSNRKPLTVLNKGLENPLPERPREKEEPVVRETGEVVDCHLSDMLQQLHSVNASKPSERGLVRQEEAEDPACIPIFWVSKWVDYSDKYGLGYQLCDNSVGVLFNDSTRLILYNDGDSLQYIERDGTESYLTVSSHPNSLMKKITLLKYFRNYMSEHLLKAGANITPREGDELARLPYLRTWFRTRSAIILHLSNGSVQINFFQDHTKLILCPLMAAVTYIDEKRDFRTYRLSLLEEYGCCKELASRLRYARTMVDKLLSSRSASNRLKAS
# Assay: qHTS for Inhibitors of PLK1-PDB (polo-like kinase 1 - polo-box domain): Primary Screen; note: nearly all actives have a fitted effect of over 65% in size; for max response, negative = inhibition: series mostly up to about 57 µM
# Details: Plk1 PBD binding of FITC phosphopeptide, fluorescence polarization
# % is set by controls: 0 for no effect and ±100 for the full control effect; potency is the fitted concentration of half-maximal effect.
SMILES,"max response, negative = inhibition [%]",Potency
Cc1ccccc1C(=O)Nc1ccccc1Sc1ccccc1,2.65,–
Cc1onc(C(=O)NN)c1C(=O)N1CCN(C(c2ccccc2)c2ccccc2)CC1,1.96,–
O=C(O)c1ccccc1NC(=O)c1ccccc1-c1ccccc1C(=O)O,-6.65,–
CCc1nc2c(OCc3ccc(C(F)(F)F)cc3)cccn2c1N(C)C(=O)CC(C)C,0.499,–
COC(=O)c1sc(=S)n(-c2ccccc2)c1N,–,10 µM (active)
O=C(COc1ccccc1F)Nc1nc(-c2ccccn2)cs1,–,11.9 µM (active)
Cc1ccc(S(=O)(=O)/N=S(\C)C(C)C)cc1 (stereo not given),–,26.7 µM (active)
COc1ccc(CNC(=O)COC(=O)C2=Cc3ccccc3OC2)cc1,–,13.4 µM (active)
O=C(C[C@H]1CC[C@@H](NC(=O)c2ccncc2)[C@@H](CO)O1)NCC1CC1,-5.23,–
CC(C)CC1C(=O)N(Cc2cn(Cc3ccco3)nn2)CCS(=O)(=O)N1Cc1ccc(-c2ccc(Cl)c(Cl)c2)cc1 (stereo not given),-13.6,–
CC1(C(=O)NS(=O)(=O)c2ccccc2)CCN1C(=O)Cc1ccc(-c2ccccc2)cc1 (stereo not given),-4.54,–
Cc1ccc2[nH]cc(CCCN3C(=O)c4ccccc4C3=O)c2c1,–,29.9 µM (active)
COc1cc(C=NC2CCCCC2)ccc1O,4.49,–
COc1ccc(NC(=O)c2sc(=O)n(Cc3ccc(S(=O)(=O)N(C)C)cc3)c2C)cc1,-0.145,–
COc1ccc(C)cc1NC(=O)NCc1ccccn1,3.53,–
C#CC(CCN1CCCCC1)(OC)c1ccccc1 (stereo not given),-7.33,–
CNC[C@H]1OCc2cnnn2CCCC(=O)N([C@H](C)CO)C[C@@H]1C,-6.68,–
CC1CCC(NC(=O)CN(C)S(=O)(=O)c2ccc3c(c2)c(=O)n(C)c(=O)n3C)CC1 (stereo not given),–,18.9 µM (active)
CC(=O)Nc1ccc(S(=O)(=O)Nc2nccc(/C=C/c3ccccc3F)n2)cc1,-13.8,–
Nc1nc2cc(Cl)ccc2n1N,-1.19,–
CC(=O)N1Cc2cc(C(=O)NCc3cccc(F)c3)nc(-c3cccc(C4=CCCCC4)c3)c2[C@H]1CCO,-9.42,–
COC(=O)c1c(NC(=O)C2CC(C)=C(C)CC2C(=O)O)sc2c1CCCCC2 (stereo not given),-20.4,–
CCN(C(=O)Nc1cccc2ccccc12)c1ccccc1,-4,–

SMILES,"max response, negative = inhibition [%]",Potency
Cc1nn(Cc2ccccc2)c(Cl)c1C(=O)OC1CCOC1=O (stereo not given),–,21.2 µM (active)
CCOC(=O)c1c(NC(=S)NC(=O)/C=C/c2cccs2)sc(C)c1C,-3.87,–
O=C(NCc1cccnc1)c1cc(C2CCCN(C(=O)C3CCCCC3)C2)on1 (stereo not given),0.902,–
Cc1sc2ccccc2c1CNC[C@H]1O[C@@H](n2ccc(=O)[nH]c2=O)[C@H](O)[C@@H]1O,2.69,–
Cn1cc(CCC(=O)NC2CC2)c2ccccc21,-19.7,–
CC(Oc1cccc(NC(=O)c2cccs2)c1)C(=O)c1ccccc1 (stereo not given),-3.5,–
C[C@H]1CN([C@@H](C)CO)C(=O)CCCn2cc(nn2)CO[C@@H]1CN(C)C(=O)Nc1ccccc1,-14,–
CC(=O)N1C[C@@H](CO)[C@@H](N(C)C(=O)c2ccco2)C[C@H]1c1ccccc1,-12.5,–
COC(=O)[C@]12CCCCC=C1N(Cc1ccco1)C(=O)[C@H](CC(=O)NCCCCc1ccccc1)C2,-4.79,–
COc1ccc(-c2coc3c(C(=O)NC(C)C)cccc23)c(C)c1,-1.63,–
CC(=NNC(N)=O)C1CC2CCC1CC2 (stereo not given),-7.72,–
Cc1cn(C2C=CC(CO)O2)c(=O)[nH]c1=O (stereo not given),–,29.9 µM (active)
O=C(Nc1ccccc1Cl)/C(Cl)=C(\Cl)S(=O)c1ccccc1 (stereo not given),–,1.34 µM (active)
O=C(Cn1c[n+](CC(=O)c2ccc([N+](=O)[O-])cc2)cn1)c1ccc([N+](=O)[O-])cc1,-8,–
COC(=O)c1ccc2c(c1)S(=O)(=O)NC2C (stereo not given),-7.33,–
O=C1OCCC1=COCCCCOC=C1CCOC1=O,1.79,–
Cc1cc(Br)ccc1NC(=O)CCCOc1cc(=O)n(C)c2ccccc12,-7.55,–
O=C(c1cccs1)N1C[C@H](n2cc(C3CC3)nn2)[C@@H](O)C[C@@H]1c1ccccc1,0.263,–
COc1ccc(C(=O)N2CCC(C(=O)Nc3cccc(C)c3)CC2)cc1OC,-1.21,–
CCCCC[C@H](C)N1C[C@@H](COCc2ccccc2)Oc2cc(N3CC[C@@H](N(C)C)C3)ccc2S1(=O)=O,4.46,–
CC1(C(=O)NS(=O)(=O)Cc2cccc(Cl)c2)CCN1C(=O)Cc1ccc(Cl)cc1Cl (stereo not given),-4.29,–
Nc1ccc2nc3c(=O)[nH]c(=S)[nH]c3nc2c1,–,2.67 µM (active)
Nc1nc(CSc2nnnn2-c2ccccc2)nc(Nc2ccccc2)n1,0.127,–

SMILES,"max response, negative = inhibition [%]",Potency
Cc1ccc(C(=O)/C=C/Nc2ccc(S(=O)(=O)Nc3onc(C)c3C)cc2)cc1,-13.9,–
Cc1ccccc1N1CC(C(=O)Nc2nnc(SCCC3OCCO3)s2)CC1=O (stereo not given),–,21.2 µM (active)
OC(c1cc(Cl)cc(Cl)c1)c1ncc(-c2ccccc2C(F)(F)F)[nH]1 (stereo not given),4.04,–
CN(C)CCOC1c2ccccc2-c2ccccc21,–,29.9 µM (active)
O=C(COc1ccc(Cl)cc1)N1CCN(c2cccc(C(F)(F)F)c2)CC1,–,18.9 µM (active)
CCOc1cc(C)ccc1OCc1nnc(SCC(=O)Nc2cccc(C(=O)O)c2)n1-c1ccccc1,-7.97,–
COc1ccc(N2c3ccccc3CN(Cc3ccccc3)[C@@H](C)[C@H]2Cc2ccc(-c3ccccc3)cc2)cc1,3.32,–
O=C(OCc1cn([C@H]2C[C@H](c3ccccc3)N(C(=O)c3cccs3)C[C@@H]2O)nn1)c1ccccc1,-2.46,–
CCOC(=O)[C@H]1Nc2ccc(Cl)cc2[C@@H]2[C@H]1C1CC(c3ccccc31)N2C(=O)OCc1ccccc1 (stereo not given in full),-10.8,–
CCN1CCN(C(c2cccnc2)c2cc(Cl)c3cccnc3c2O)CC1 (stereo not given),–,10.6 µM (active)
O=S1(=O)CC(N2CCN(c3ccccn3)CC2)CN1Cc1ccc(F)cc1 (stereo not given),-5.38,–
CCNCCC(=O)N1c2ccccc2Sc2ccc(NC(=O)OCC)cc21,4.19,–
CC(=O)Nc1ccc(S(=O)(=O)NCCc2ccccc2)cc1,0.463,–
CC(=O)NS(=O)(=O)c1ccc(NC(=S)NC(=O)C(C)(C)C)cc1,-8.92,–
COc1ccc(-c2cc(C(=O)NC(C(=O)O)C(C)C)c(C)o2)cc1OC (stereo not given),-8.55,–
O=[N+]([O-])c1ccc(CN2CC(N3CCC(c4ccccc4)CC3)CS2(=O)=O)cc1 (stereo not given),-13.3,–
CCCS(=O)(=O)NC(=O)C1(C)CCCN(C(=O)c2cccs2)C1 (stereo not given),-11.7,–
COc1cccc(NC(=O)CN(C)C(=O)c2cc(Cl)nc3ccccc23)c1,-14.4,–
COC(=O)[C@]12CCCCC=C1N(Cc1ccco1)C(=O)[C@H](CC(=O)NCC1CCCCC1)C2,-3.48,–
CCC(C(=O)NCc1ccccc1)n1c(Cc2cc(F)cc(F)c2)nc2ccccc21 (stereo not given),2.43,–
O=C(Nc1ccc(S(=O)(=O)N2CCOCC2)cc1)C1CCN(S(=O)(=O)c2ccc(Cl)cc2)CC1,3.5,–
Cc1ccc(S(=O)(=O)N2[C@@H](c3cccc(Cl)c3)C(C(=O)O)=CC[C@H]2c2ccc(Cl)c(Cl)c2)cc1,–,21.2 µM (active)
O=C(c1cc(-c2ccc(Cl)cc2)on1)N1CCN(c2ccccc2)CC1,-5.98,–

SMILES,"max response, negative = inhibition [%]",Potency
Cc1ccc(CNC(=O)c2cccnc2Cl)cc1,-17.3,–
CC1=NN(c2ccc(Cl)c(C(=O)O)c2)C(=O)/C1=C/c1ccc(-c2ccccc2[N+](=O)[O-])o1,–,0.844 µM (active)
Cc1c(C)c2ccc(OCC(=O)N3CCN(c4cccc(Cl)c4)CC3)cc2oc1=O,-4.22,–
N#Cc1c(-c2ccccc2)nc(SCc2ccc([N+](=O)[O-])cc2)[nH]c1=O,–,26.7 µM (active)
Cc1ccc(-c2nn(-c3ccccc3)cc2C(=O)Nc2cccc(S(=O)(=O)N3CCOCC3)c2)cc1,-5.73,–
CCC(C(=O)Nc1c(C)cccc1C)n1c(-c2cc(C)cs2)nc2ccccc21 (stereo not given),-9.18,–
COc1ccc(N2CCN(C(=O)C3CCN(C(=O)c4ccccc4Cl)CC3)CC2)cc1,1.62,–
CCOC(=O)C1(C)CCCN(C(=O)c2cccc(Cl)c2)C1 (stereo not given),-9.97,–
COc1cccc(-c2nc(CS(=O)(=O)CC(=O)NCCc3ccc(OC)c(OC)c3)c(C)o2)c1,–,18.9 µM (active)
Cc1ccnc(SC2CC(=O)N(c3ccccc3)C2=O)n1 (stereo not given),-15.5,–
COc1ccc(CS(=O)/C(Cl)=C(/Cl)C(=O)Nc2ccc(OC)nc2)cc1 (stereo not given),–,2.67 µM (active)
CCn1c(SCC(=O)Nc2sc(C)c(C)c2C#N)nnc1C1CC1,-26.7,–
N#Cc1cc([N+](=O)[O-])ccc1Oc1cccc(/C=N/NC(=O)c2ccc(Cl)cc2)c1,0.641,–
CCc1ccc(OC2(C)CCN(CCOc3ccc(C)cc3)C2)cc1 (stereo not given),0.495,–
CC1=C(C(=O)N2CCOCC2)CC(CC(=O)NCCCN(C)C)C(=O)N1Cc1ccc(C(C)(C)C)cc1 (stereo not given),-2.35,–
COC(=O)C[C@H]1C[C@@H]2c3cc(NC(=O)Nc4ccccc4)ccc3O[C@@H]2[C@@H](CO)O1,0.628,–
CCCCCCNC(=O)O[C@]12C[C@@H](C(=O)OC)[C@@H](C(=O)OC)C[C@@]1(O)CN(S(=O)(=O)c1ccc(C)cc1)C2,-1.62,–
Cc1ccc(S(=O)(=O)N2[C@@H](Cc3ccccc3)CO[C@H]2CC(=O)OCc2ccccc2)cc1,0.144,–
CCOC(=O)[C@]12CCCC=C1N(CCC1=CCCCC1)C(=O)[C@H](CC(=O)N1CCSCC1)C2,1.28,–
CC(C)CN1CCC1(C)C(=O)Nc1ccc(OC(F)F)cc1 (stereo not given),-0.833,–
CC(C)n1c(=S)[nH]c2cc(C(F)(F)F)ccc21,-24.5,–
